About 83,000 compounds went through this panel and 20% of them were active in at least one assay; those are over-represented in the sample as a whole.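 Negative percent growth values reflect cell death: -40 means 40% of the cells present at the start died, and -100 means all died.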 The source made the active and inactive calls. Rule for the calls: active = growth percent below 10; inactive = the rest.
Experiments:
Assay in all cases: NCI-60 one-dose screen, 48 h (100 = growth as untreated, 0 = no growth, -100 = all killed)
Details in all cases: 10 µM unless noted
[1] = system: NCI-H23 lung
[2] = system: NCI-H226 lung
[3] = system: NCI-H322M lung
[4] = system: HOP-62 NSCLC
[5] = system: NCI-H460 lung
[6] = system: HOP-92 NSCLC
[7] = system: NCI-H522 lung
[8] = system: A549/ATCC NSCLC
[9] = system: COLO 205 colon
[10] = system: DU-145 prostate
[11] = system: K-562 leukemia
[12] = system: MALME-3M melanoma
[13] = system: MDA-MB-231 breast
[14] = system: RXF 393 renal
[15] = system: SF-268 CNS
[16] = system: SF-295 CNS
[17] = system: SF-539 CNS
[18] = system: UACC-257 melanoma
[19] = system: M14 melanoma
[20] = system: 786-0 renal

Measured: growth

Brc1ccc2[nH]cc(-c3cncn3CCc3ccccc3)c2c1
inactive: [1] 37.9% | [2] 53.5% | [3] 74.3% | [4] 63.4% | [5] 66.5% | [6] 23.4% | [7] 51.1% | [8] 56.7% | [9] 66.3% | [10] 68.1% | [11] 27.3% | [12] 65% | [13] 65.4% | [14] 38.1% | [15] 50.3% | [16] 37.7% | [17] 65.2% | [18] 48.3% | [19] 53.3%

O=C(Cn1c[n+](CC(=O)c2ccc([N+](=O)[O-])cc2)c2ccccc21)Nc1cccc2cccnc12
inactive: [1] 50.9% | [2] 80.7% | [3] 96% | [4] 95.5% | [5] 77.7% | [6] 28% | [7] 47.1% | [8] 14.3% | [9] 23.9% | [10] 85.1% | [11] 38.2% | [12] 81.4% | [13] 50.5% | [14] 97.6% | [15] 65.1% | [16] 101% | [17] 87.8% | [18] 48.6% | [19] 78.4%

CCN(CC)c1ccc(/C=N/NC(=O)CSc2nc3ccccc3c(=O)n2CCc2ccc(S(N)(=O)=O)cc2)c(O)c1
inactive: [1] 33.9% | [2] 37.9% | [3] 29.4% | [4] 30.4% | [5] 12.8% | [6] 46.8% | [20] 49.5% | [10] 31% | [12] 44.3% | [13] 26% | [14] 44.1% | [15] 32.5% | [16] 38.6% | [17] 22.7% | [18] 16.7% | [19] 31.1%
active: [7] -14.6% | [9] 1.47% | [11] 7.07%

Cn1ccnc1C(=O)/C=C/c1ccc(CC(=O)Nc2ccc(Cl)cc2)cc1
active: [3] 6.08% | [4] -21.2% | [5] -27.6% | [7] 6.86% | [9] 7.39% | [10] 6.47% | [11] 7.81% | [13] 7.75% | [15] 7.98% | [16] 1.24% | [17] -35.2%
inactive: [1] 19.2% | [2] 76.7% | [6] 72% | [20] 11.3% | [12] 87.6% | [14] 17.9% | [18] 85.9% | [19] 67.7%

CCOC(=O)c1cc(C(=O)c2ccc(OC)c(OC)c2)n2c1ccc1ccccc12
inactive: [1] 86.2% | [2] 80.7% | [3] 101% | [4] 85% | [5] 99.2% | [6] 83.3% | [7] 86% | [8] 98.3% | [9] 112% | [10] 109% | [11] 86.8% | [12] 93.8% | [13] 66.9% | [14] 95.7% | [15] 81% | [16] 96.9% | [17] 99.9% | [18] 107% | [19] 102%

COc1cc2c(c(O)c1Cl)C(=O)c1c(O)cc(C[C@H](C)O)cc1[C@H]2[C@H]1c2cc(C[C@H](C)O)cc(O)c2C(=O)c2c1cc(OC)c(Cl)c2O
inactive: [2] 19% | [3] 17.7% | [4] 12.4% | [20] 14.3% | [10] 23.8% | [11] 11.7% | [14] 10.4% | [15] 21.4% | [19] 19%
active: [1] 9.36% | [5] -0.266% | [6] -24.2% | [7] 5.59% | [9] -72.5% | [12] -32.6% | [13] -57.9% | [16] -14.6% | [17] -8.14% | [18] -4.04%

N#C/C(=C\c1ccc(C(F)(F)F)cc1)c1cc2ccccc2[nH]1
inactive: [1] 98.1% | [2] 101% | [3] 100% | [4] 99.8% | [5] 97.7% | [6] 119% | [7] 84.5% | [8] 100% | [9] 113% | [10] 105% | [11] 90.3% | [12] 103% | [13] 92.7% | [14] 113% | [15] 99.4% | [16] 99.8% | [17] 107% | [18] 104% | [19] 108%

Nc1ccccc1NC(=O)c1ccc(-n2nc(-c3ccccc3)c3ccccc32)cc1
inactive: [1] 89.1% | [2] 64.7% | [3] 83.5% | [4] 84.7% | [5] 79.3% | [6] 78.9% | [7] 25% | [8] 74.5% | [9] 117% | [10] 87.2% | [11] 43.7% | [12] 68.9% | [13] 42.9% | [14] 88.7% | [15] 68.2% | [16] 90.7% | [17] 48.8% | [18] 86.2% | [19] 88.9%

COc1cc2c(c(OC)c1OC)CCC(c1cccc(NC(=O)c3cccc(Br)c3)c1)O2 (configuration not stated)
inactive: [1] 95.1% | [2] 93.7% | [3] 98.5% | [4] 99.8% | [5] 100% | [6] 94% | [7] 81% | [20] 93.7% | [9] 98.3% | [10] 91.9% | [11] 88% | [12] 100% | [13] 92.6% | [14] 87.6% | [15] 87.1% | [16] 92.5% | [17] 97.7% | [18] 81.6% | [19] 90.5%

CCOC(=O)c1cc(C(=O)c2ccc(OC)cc2)n2ccc(/C=C/c3cc[n+](CC(=O)c4ccc(OC)cc4)cc3)cc12
inactive: [1] 83.6% | [2] 90.7% | [3] 86.3% | [4] 81.1% | [5] 75.1% | [6] 50.1% | [7] 57.1% | [8] 52.2% | [9] 65.3% | [10] 75% | [12] 92.1% | [13] 72.1% | [14] 99.9% | [15] 94.5% | [16] 104% | [17] 92.9% | [18] 111% | [19] 75.4%
active: [11] -15.2%

C=C1C(=O)O[C@H]2[C@H]1CC/C(CNC(=O)/C=C/c1ccccc1)=C\CC[C@@]1(C)O[C@@H]21
inactive: [1] 54.5% | [2] 64.8% | [3] 71.9% | [4] 80.3% | [5] 39.7% | [15] 48.1% | [16] 62.3%
active: [6] -40.9% | [7] -86.8% | [20] -64.4% | [9] -64.7% | [10] -34.3% | [11] 1.51% | [12] -50.1% | [13] -15.2% | [14] -90.2% | [17] -63.8% | [18] -55.1% | [19] -63.2%

O=C(CNCCN1CCOCC1)N1c2cccc3cccc(c23)N(C(=O)CNCCN2CCOCC2)C1c1cn(-c2ccccc2)nc1-c1cccc([N+](=O)[O-])c1
active: [11] -21.4% | [12] -87.3% | [19] -16.1%
inactive: [1] 95.8% | [2] 81.4% | [3] 97.6% | [4] 89.7% | [5] 96% | [6] 53.2% | [7] 75.3% | [8] 82.3% | [9] 52.8% | [10] 87.8% | [13] 54.4% | [14] 47.9% | [15] 69.6% | [16] 100% | [17] 63.3% | [18] 90.3%

N#C/C(=C\c1ccc([N+](=O)[O-])s1)c1nc2cc(Br)ccc2s1
inactive: [3] 85.6% | [10] 25.9% | [16] 65.7%
active: [1] -27.8% | [2] -75.9% | [4] -35.5% | [5] -26.9% | [6] -55.2% | [7] -45.4% | [8] 5.93% | [9] -74.8% | [11] -5.1% | [12] -81.3% | [13] -56.1% | [14] -17.1% | [15] 6.29% | [17] -71% | [18] 5.39% | [19] -81.9%
